Compounds with a hit are over-represented: about 4% of the library has one in this group of screens.
ADAM10 inh – human ADAM10 inhibitors, primary screen, biochemical, QFRET, HTS; AID 720582, 2013; recombinant ADAM10, EDANS/DABCYL FRET peptide cleavage, 3 h; Disintegrin and metalloproteinase domain-containing protein 10 (Homo sapiens), O14672; 0.62% of 370,000 active; inhibition, % at 7 µM;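 active = inhibition above a per-campaign cutoff equal to the mean of compounds falling between control-based bounds plus 3 SD, cut at about 20% in these data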;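 note: 0% = DMSO wells while the 100% control is not disclosed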
Target sequence (O14672 214-748 limits assumed): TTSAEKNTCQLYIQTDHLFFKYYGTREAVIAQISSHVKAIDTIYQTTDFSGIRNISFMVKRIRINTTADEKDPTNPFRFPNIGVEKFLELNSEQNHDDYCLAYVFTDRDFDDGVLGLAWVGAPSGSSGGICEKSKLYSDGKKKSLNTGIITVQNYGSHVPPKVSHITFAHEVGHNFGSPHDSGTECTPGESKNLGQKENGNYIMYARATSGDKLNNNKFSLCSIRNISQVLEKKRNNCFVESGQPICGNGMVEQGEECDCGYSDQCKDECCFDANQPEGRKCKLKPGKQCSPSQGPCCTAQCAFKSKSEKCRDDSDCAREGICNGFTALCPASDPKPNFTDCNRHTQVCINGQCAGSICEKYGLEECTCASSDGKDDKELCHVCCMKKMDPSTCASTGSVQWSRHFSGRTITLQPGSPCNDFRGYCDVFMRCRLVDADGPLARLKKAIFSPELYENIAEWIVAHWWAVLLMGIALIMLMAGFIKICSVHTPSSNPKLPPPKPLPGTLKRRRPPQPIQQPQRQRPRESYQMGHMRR
aDG glyco up – activators of alpha-DG glycosylation, primary screen, uHTS, Pro5-aDG cells, AlphaScreen; alpha-DG glycosylation AlphaScreen (IIH6); 0% Pro5, 100% B10-LARGE cell signal; activation, % at 10 µM; 0.22% of 360,000 active;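 active = activation of at least 8% versus controls, or a plate z-score of at least 8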;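 note: Pro5 are CHO cells carrying HIG-tagged alpha-DG that lacks glycosylation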
ADAM17 inh – ADAM17 inhibitors, primary screen, biochemical, QFRET | inhibition, % at 6.95 µM | Disintegrin and metalloproteinase domain-containing protein 17 (Homo sapiens), P78536 | AID 720648, 2013 | recombinant ADAM17, EDANS/DABCYL FRET peptide cleavage | 0.83% of 370,000 active;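 active = inhibition above the mean of compounds lying between control limits plus 3 SD, set per campaign, cut at about 8.5% in these data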;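 note: 0% = DMSO-only wells as the low control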
NR3A LBD binder – binders of NR3A ligand-binding domain, primary screen, biophysical, differential scanning fluorimetry, uHTS; NR3A LBD differential scanning fluorimetry, Tm shift; 0% = protein alone, 100% = glycine-bound protein; Glutamate receptor ionotropic, NMDA 3A (GRIN3A) ligand-binding domain; 2.5% of 340,000 active; Tm shift relative to glycine control, % at 25 µM;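 active = melting temperature shift of at least 10% of the positive control shift, at one fixed dose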
FAS TE block – FAS thioesterase domain inhibitors, primary screen, biochemical, fluorescence intensity, uHTS. Fatty acid synthase (Homo sapiens), P49327. recombinant FAS-TE, OMFH fluorogenic substrate, fluorescence endpoint. inhibition, % at 15 µM. 0.67% of 360,000 active;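 active = compounds whose normalised, plate-corrected inhibition of enzyme fluorescence in the single-dose primary screen is 50% or more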;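 note: 0% = DMSO with enzyme and 100% = substrate without enzyme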
aDG glyco conf – alpha-DG glycosylation enhancers, retest, confirmation, single concentration, Pro5-aDG cells; shares compounds with aDG glyco up; IIH6 AlphaLISA; scaled to LARGE-overexpressing B10 cells as 100%; activation, % at 10 µM (by protocol); 17% of 600 active; AID 651671, 2012;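 active = activation of at least 7% in one or more replicates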;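 note: cells exposed to compound for two days before detection; 0% = DMSO-treated Pro5 cells and 100% = DMSO-treated B10-LARGE cells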
Numbers without * were called inactive; x = no result shown.

SMILES	ADAM10 inh	aDG glyco up	ADAM17 inh	NR3A LBD binder	FAS TE block	aDG glyco conf
Cc1cc(NC(=O)c2ccc(Cl)cc2Cl)no1	5	0	2	2	-4	x
CCCC[n+]1ccn(C2=C([O-])c3ccccc3C(=O)/C2=N\S(=O)(=O)c2ccc(Br)cc2)c1	-1	11*	3	-3	11	13*
N#CC1=C(N)Oc2n[nH]c(-c3ccncc3)c2C1c1ccsc1 (stereo not given)	-7	0	-6	0	-4	x
COc1cccc(C(=O)Cn2c(=N)n(C)c3ccccc32)c1	0	7.5*	-1	0	-4	5.1*
COc1ccc(N2CC(C(=O)Nc3c(C(N)=O)oc4ccccc34)CC2=O)cc1 (stereo not given)	-9	0	-4	0	-3	x
Cc1ccc(Cn2cc(S(=O)(=O)c3ccc(Cl)cc3)c(=O)c3cc(F)ccc32)cc1	5	0	0	5	3	x
O=S1(=O)CC(N2CCN(CC3CC3)CC2)CN1C1CCCC1 (stereo not given)	-10	0	-21	x	-2	x
CCCn1c(=N)n(CC(=O)c2ccc(Cl)cc2)c2ccccc21	-9	3.8*	-6	-1	0	6.0*
Cc1ccc(-c2c[n+](Cc3cccc(Cl)c3)c3n2CCC3)cc1	7	0	-1	2	-6	x
Cc1ccccc1-c1noc(-c2ccc(Cl)cc2)n1	5	0	0	-1	-2	x
COCCNc1nc(NCCOc2ccccc2)c2sc(-c3ccccc3)cc2n1	-30	7.6*	-6	x	3	6.9*
COc1ccc(NC(=O)c2ccc(NS(=O)(=O)c3c(C)noc3C)cc2)cc1OC	4	0	-1	-3	-1	x
O=C(Cc1c(Cl)cccc1Cl)NC1=NCCS1	x	0	x	x	4	x
Cc1cccc(C)c1NC(=O)CSc1nc2[nH]c(=O)cc(O)c2s1	-4	18*	-4	1	-8	0
Nc1nonc1-n1nnc(C(=O)N/N=C/c2cccnc2)c1CSC1=NCCS1	2	0	1	-2	3	x
Cc1cccc(OCC(=O)Nc2nc3ccc([N+](=O)[O-])cc3s2)c1C	1	0	-1	-1	3	x
Cc1ccccc1-c1cccc([C@@H]2C[C@H]3[C@H](CON3C)CN2S(=O)(=O)c2ccccc2C)c1	1	6.0*	0	-2	17	0
O=[N+]([O-])c1ccc2nc(-c3ccncc3)[nH]c2c1	3	0	-1	1	8	x
COc1cc(-c2nnc(COc3ccc(Cl)cc3C)o2)cc(OC)c1OC	2	6.8*	-1	-1	23	1
Cc1ccccc1Cn1c(C)nc2ccccc21	1	3.3*	-1	0	-4	2
COc1ccc(Oc2nc3c(C)cccn3c(=O)c2/C=C(\C#N)C(N)=O)cc1	-95	0	-36	6	-2	x
CN1CCc2c(sc(NC(=O)c3ccc(C(=O)c4ccccc4)cc3)c2C(N)=O)C1	-9	12*	-2	-27	-9	2
Cc1cc(C)c(S(=O)(=O)O)c(C)n1	-5	6.9*	-1	1	-7	0
Cc1ccc(N2C(=O)C3CCC(c4ccccc4)CC3C2=O)cc1 (stereo not given)	-1	0	-1	-4	10	x
O=C(C[C@H]1C[C@H](C(=O)N2CCOCC2)[C@@]2(CCC3CCCC3)c3[nH]c4cc(-c5ccco5)ccc4c3CCN2C1=O)NCCC1=CCCCC1	x	0	x	-9	28	x
SMILES	ADAM10 inh	aDG glyco up	ADAM17 inh	NR3A LBD binder	FAS TE block	aDG glyco conf
CCCCN(C(=O)C1CC(=O)N(c2ccc3c(c2)OCCO3)C1)c1c(N)n(CCC)c(=O)[nH]c1=O (stereo not given)	-10	0	-6	1	-6	x
O=c1cc(-c2ccccc2)oc2ccc(O)cc12	-5	2.4*	-5	-1	-6	1
CC(=O)Nc1nc(CC(=O)c2ccccc2)cs1	-2	8.4*	1	2	-5	1
COc1cc(/C=N/NC(=O)c2ccc(CN3c4cccc5cccc(c45)S3(=O)=O)cc2)cc(OC)c1O	-129	0	-47	2	6	x
CCc1ccccc1NC(=O)COC(=O)c1c(C)nsc1NC	-16	4.0*	-4	1	-7	0
CCCCCNCC(=O)Nc1cccc(C(=O)Nc2cccc(C(F)(F)F)c2)c1	5	16*	4	-5	7	10*
CCOC(=O)N1CCC(c2nc3ccccc3[nH]2)CC1	2	0	0	0	-11	x
Nc1nnc(SCC(=O)Nc2ccc(S(=O)(=O)N3CCOCC3)cc2)s1	x	0	x	-2	-9	x
N#CCC(=O)Nc1ccc(C(=O)OCC(=O)N=c2sccn2Cc2ccccc2Cl)cc1	10	5.4*	0	-5	0	1
Cc1ccc(C)c(NC(=O)C(Sc2nc3ccc(C)cc3[nH]2)c2ccccc2)c1 (stereo not given)	1	1	1	-3	9	x
O=C(Nc1ccc(N2CCCCCC2)cc1)c1cccc(S(=O)(=O)N2CCOCC2)c1	4	2.8*	4	-1	19	1
CCC(=O)c1ccc(OCC(=O)OC(C)C(=O)Nc2c(C)n(C)n(-c3ccccc3)c2=O)cc1 (stereo not given)	5	0	-5	x	-5	x
FC(F)(F)c1cccc(Cc2noc(CN3CCC(c4ccncc4)CC3)n2)c1	2	6.1*	0	-2	9	2
CC(=O)c1cccc(NC(=S)N2CCN(CCN3C(=O)c4cccc5cccc(c45)C3=O)CC2)c1	-4	0	-4	-2	-7	x
CCN(CC)C(=O)Cn1cc(S(=O)(=O)CC(=O)Nc2ccc(F)cc2F)c2ccccc21	0	0	2	1	-4	x
O=C(NC1CC1)C1CC(=O)N(c2ccccc2)C1 (stereo not given)	2	0	-2	-2	0	x
COc1ccccc1/C=N/NC(=O)C(NC(=O)c1ccccc1)=C(C)C	5	32*	2	1	-7	0
Cc1ccc(S(=O)(=O)N[C@H](C(=O)OCC(=O)NC(=O)c2cccn2C)C(C)C)cc1	-8	3.6*	6	-2	5	1
CCN(CCCNC(=O)C1CCN(S(=O)(=O)c2cccc3nonc23)CC1)Cc1ccccc1	-1	8.3*	-3	10	0	0
O=C(CNC(=O)c1ccccc1Cl)N/N=C/c1ccc([N+](=O)[O-])s1	8	12*	-5	-5	-8	6.5*
